# Results from PubChem BioAssay (EPA / NIEHS).
# Results filed as inconclusive are left out. Activity calls are given as the source filed them. How the source made its calls: active means hit-call score of the fitted dose curve at least 0.9, where 1 is the maximum; inconclusive means response in the unintended direction; inactive means score below 0.9.
# What was measured:
# [1] = target: guinea pig Sigma Receptor, Non-selective Binding, SIGMAR1 (gene 100135589) (UniProt Q60492); experiment: NVS_OR_gSIGMA_NonSelective: NovaScreen (NVS) Nuclear Receptor Binding Assay for guinea pig Sigma Receptor, Non-selective Binding (AID 2283367)
# Procedure, shortened: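 Test chemicals were screened in duplicate at 25 uM, then in concentration series if active, against radioligand binding to guinea pig brain membranes; filtration and scintillation counting at 1 h measured remaining bound ligand.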
# [2] = target: Peroxisome proliferator-activated receptor gamma (Homo sapiens) (UniProt P37231); experiment: NVS_NR_hPPARg: NovaScreen (NVS) Nuclear Receptor Binding Assay for human Peroxisome Proliferator-activated Receptor gamma (PPARg) (AID 2283370)
# Procedure, shortened: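 Fluorescence polarization readout of ligand binding to extracted human PPARg, measured at 2 h. Duplicate single-point screen at 25 uM, then concentration-series retesting; activity defined as signal loss versus DMSO.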
# [3] = target: human Dopamine Transporter (DAT), SLC6A3 (gene 6531) (UniProt Q01959); experiment: NVS_TR_hDAT: NovaScreen (NVS) Transporter Assay for human Dopamine Transporter (DAT) (AID 2283374);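 further: activity means loss of bound radioligand signal relative to DMSO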
# Procedure, shortened: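 Extracted human SLC6A3 protein incubated 1 h with radioligand and test chemical; bound fraction separated on filters and counted. Single 25 uM duplicate screen preceded concentration-response follow-up; positive and negative controls on every plate.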
# [4] = tested on: rat Norepinephrine Transporter (NET), gene 83511; experiment: NVS_TR_rNET: NovaScreen (NVS) Transporter Assay for rat Norepinephrine Transporter (NET) (AID 2283373)
# Procedure, shortened: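 Competitive radioligand displacement at the rat NET using forebrain membrane preparations, 1 h incubation, filter-based scintillation readout. Primary testing in duplicate at a single 25 uM concentration; confirmed actives retested across concentrations.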
# Sequence of Peroxisome proliferator-activated receptor gamma (Homo sapiens) (P37231 whole entry, looked up): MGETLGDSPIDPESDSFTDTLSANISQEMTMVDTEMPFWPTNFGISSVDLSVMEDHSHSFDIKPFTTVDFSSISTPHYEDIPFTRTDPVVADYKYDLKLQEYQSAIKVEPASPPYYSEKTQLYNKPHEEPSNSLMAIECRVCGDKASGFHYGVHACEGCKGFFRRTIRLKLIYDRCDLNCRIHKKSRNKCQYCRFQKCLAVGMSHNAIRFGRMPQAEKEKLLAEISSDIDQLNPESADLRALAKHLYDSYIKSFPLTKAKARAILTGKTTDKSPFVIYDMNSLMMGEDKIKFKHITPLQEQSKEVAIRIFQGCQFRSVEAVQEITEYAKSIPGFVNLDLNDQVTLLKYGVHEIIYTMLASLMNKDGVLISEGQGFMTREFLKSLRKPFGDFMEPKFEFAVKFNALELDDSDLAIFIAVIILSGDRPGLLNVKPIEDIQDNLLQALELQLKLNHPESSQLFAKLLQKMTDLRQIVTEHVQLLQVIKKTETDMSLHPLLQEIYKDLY
# Sequence of human Dopamine Transporter (DAT), SLC6A3 (gene 6531) (Q01959 whole entry, looked up): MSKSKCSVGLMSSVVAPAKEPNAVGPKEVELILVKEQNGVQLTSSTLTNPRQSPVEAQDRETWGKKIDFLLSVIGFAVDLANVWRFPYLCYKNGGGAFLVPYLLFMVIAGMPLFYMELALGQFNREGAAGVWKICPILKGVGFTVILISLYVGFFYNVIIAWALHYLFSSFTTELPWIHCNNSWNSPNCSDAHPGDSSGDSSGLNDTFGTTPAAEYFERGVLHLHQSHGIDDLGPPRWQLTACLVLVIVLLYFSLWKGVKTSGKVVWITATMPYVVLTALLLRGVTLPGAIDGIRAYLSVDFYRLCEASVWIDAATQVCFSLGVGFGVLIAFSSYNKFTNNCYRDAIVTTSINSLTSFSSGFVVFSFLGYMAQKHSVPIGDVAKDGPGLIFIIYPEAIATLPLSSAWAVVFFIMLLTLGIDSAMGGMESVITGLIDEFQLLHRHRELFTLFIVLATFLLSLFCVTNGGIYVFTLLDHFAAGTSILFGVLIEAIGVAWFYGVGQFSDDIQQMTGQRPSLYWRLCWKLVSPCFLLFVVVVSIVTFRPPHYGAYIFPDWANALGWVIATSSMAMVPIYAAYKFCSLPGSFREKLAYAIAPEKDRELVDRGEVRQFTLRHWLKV
# Sequence of guinea pig Sigma Receptor, Non-selective Binding, SIGMAR1 (gene 100135589) (Q60492 whole entry, looked up): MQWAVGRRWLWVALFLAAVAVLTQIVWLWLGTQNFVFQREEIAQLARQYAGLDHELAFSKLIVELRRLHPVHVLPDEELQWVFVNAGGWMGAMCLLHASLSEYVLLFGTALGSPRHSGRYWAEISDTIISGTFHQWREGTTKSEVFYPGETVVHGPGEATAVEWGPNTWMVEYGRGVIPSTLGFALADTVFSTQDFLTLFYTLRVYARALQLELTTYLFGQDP
structure (smiles),measurement,setting,value
CCOC(=O)CC(SP(=O)(OC)OC)C(=O)OCC (stereo not given),outcome,[1],inactive
same,outcome,[2],inactive
C[Si](Cn1cncn1)(c1ccc(F)cc1)c1ccc(F)cc1,AC50,[3],9.33 µM (active)
Cc1cc(C2CC2)nc(Nc2ccccc2)n1,AC50,[4],5.69 µM (active)
CC(=NC#N)N(C)Cc1ccc(Cl)nc1,outcome,[2],inactive
